Many of the other results were omitted from the sample, so hits are more common in it than they were.
LDHA inh: LDHA (human) enzyme inhibition; 480,000 compounds, 0.15% hits; purified LDHA, NADH/diaphorase-resazurin fluorescence; hits give low values; activity change, % (values are at about 110 or 230 µM); in the data active means activity change below about -30%; inconclusive means mostly about -25% to -30%;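 further: plate controls were DMSO wells for no effect and wells without enzyme for full effect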
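Human LDH5 at 2 nM final in Tris HCl pH 7.4 with 0.06 mM NADH and 0.2 mM pyruvate, reacted 5 minutes at room temperature. Remaining NADH coupled via diaphorase/resazurin; resorufin fluorescence read at 0 and 20 minutes, normalized to enzyme-free and DMSO wells.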
RGS4 inh: human RGS4 inhibition. P49798. Transcreener GDP fluorescence polarization, RGS4-accelerated GTP hydrolysis. Potency, µM (titrated, usually from 114 µM), inactives show at the highest dose activity change, negative = inhibition, usual class: inhibitors. 390,000 compounds, 0.039% hits. AID 504845; further: potency means the concentration at half of the fitted maximal effect; on the % scale 0 is the no-effect control and ±100 the full control effect; nearly all actives have a fitted effect of over 75% in size
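MLSMR compounds (23 nl, pin-transferred) preincubated 10 min at room temperature with a 500nM (2x) first reagent, then RGS4 at 900nM (2x) plus Transcreener GDP mix added; fluorescence polarization (620/688 nm) read before and after 90 min at 30 °C.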
Mito fusion act: inhibitors of mitochondrial division or activators of mitochondrial fusion | AID 485298 | S. cerevisiae fusion-defective mutant growth rescue, CellTiterGlo 48 h | Potency, µM (series often up to 46.1 µM), without a hit: top-dose growth rescue (activation), most hits filed as activators | 320,000 compounds, 0.23% hits; further: potency means the concentration at half of the fitted maximal effect; % of control where 0% means no effect; nearly all actives have a fitted effect of over 45% in size
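Growth-rescue viability read-out: after 48 h at the non-permissive 37C in glycerol/ethanol YPEG, yeast mitochondrial fusion mutants are measured by CellTiterGlo luminescence; compounds (23 nl pinned per well) restoring growth score as division inhibitors or fusion activators.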
ASM inhibitor: blocks human secretory acid sphingomyelinase; P17405; placental ASM, HMU-PC fluorogenic substrate, 60 min; Potency, µM (highest dose often 57.5 µM), without a hit: top-dose activity change, negative = inhibition, hits mostly inhibitors; 340,000 compounds, 0.006% hits; AID 504937; further: potency means the concentration at half of the fitted maximal effect
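Human placenta-derived ASM enzyme was preincubated with compound for 10 minutes at room temperature, then given fluorogenic substrate HMU-PC0 (9 uM final) for 60 minutes at 37 °C; a pH 10 stop preceded fluorescence reading at Ex 386/Em 447 nm.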
ClpP mod: qHTS Assay for Activators of ClpP; ATP-dependent Clp protease proteolytic subunit (Bacillus subtilis (strain 168)), P80244; purified B. subtilis ClpP, FRET peptide cleavage, 20 min; Potency, µM (series often up to 57.5 µM), inactives show top-dose activity change, negative = active; 340,000 compounds, 1.9% hits; AID 651965, 2013; active means well fitted falling curve with a large enough effect; inconclusive means small, poorly fitted or top-dose-only effect; inactive means no such curve, though single readings can be large or run the other way; further: potency means the concentration at half of the fitted maximal effect; the source files actives as falling curves though it sought activators and does not explain the sign; nearly all actives have a fitted effect of over 65% in size
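Purified B. subtilis ClpP, 10 microg/mL final in Tris/HCl pH8 with KCl, BSA, glycerol and Tween-20, cleaved an Abz/nitrotyrosine-quenched decapeptide. Fluorescence (ex 320, em 430) was read at 0 and 20 min at room temperature. Delta was normalized to 5.8 microM ADEP and DMSO/no-enzyme controls.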
mIDH1 inhibitor: human IDH1 R132H inhibition; O75874; IDH1-R132H enzyme, NADPH consumption, diaphorase/resazurin fluorescence; Potency, µM (top dose mostly 76.6 µM), inactives show top-dose activity change, negative = inhibition, usual class: inhibitors; 390,000 compounds, 0.093% hits; AID 602179; further: potency means the concentration at half of the fitted maximal effect; on the % scale 0 is the no-effect control and ±100 the full control effect; nearly all actives have a fitted effect of over 65% in size
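IDH1-R132H (0.5 ug/mL) preincubated 30 min with compound, then NADPH (0.016 mM) and alpha-KG (2 mM) added; 80 min at RT, pH 7.5. Remaining NADPH coupled via diaphorase/resazurin to fluorescence (540/590 nm); concentration-response curves normalized to no-enzyme control.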
* marks the source's active call; other numbers are inactive results; i = inactive; u = inconclusive; x = not tested or not shown; ! = not active in a repeat; [ ] = dose if it differs, or a comment. Unless noted, the call rests on the fitted dose curve; in most records, active means well fitted curve in the direction sought with a large enough effect; inconclusive means small, poorly fitted or top-dose-only effect, or another doubt; inactive means no such curve, though single readings can be large; an effect the other way counts as inactive or inconclusive.

SMILES | LDHA inh | RGS4 inh | Mito fusion act | ASM inhibitor | ClpP mod | mIDH1 inhibitor
O=C(O)c1csc(-n2nc(-c3ccccc3)cc2C(F)(F)F)n1 | -87* | 15% | 16% | 13% | 5% | -3%
CC1CCCN(C(=O)COC(=O)c2n[nH]c3ccccc23)C1 (stereo not given) | -5 | 44% | -3% | 1% | 22µM* | 4%
CC(=O)c1ccc(OCC(=O)c2ccc3c(c2)OCO3)cc1 | 3 | x | x | x | x | x
CCCc1cc(=O)oc2cc(C)c3c(-c4ccccc4)coc3c12 | -5 | 0% | x | x | 20µM* | -5%
CSc1ccccc1C(=O)NC1CCC(C)CC1 (stereo not given) | -2 | x | x | x | x | x
Nc1ccccc1C(=O)NCc1cccnc1 | 1 | x | x | x | x | x
CN(Cc1cccc(F)c1)C(=O)Cn1nnn(-c2cccs2)c1=O | 2 | x | x | x | x | x
CCOC(=O)c1ccc(Nc2nc3ccccc3nc2NS(=O)(=O)c2ccc(C)cc2C)cc1 | 2 | x | x | x | x | x
FC(F)(F)c1nnc2c(Sc3ccc(Cl)cc3)nc3ccccc3n12 | 2 | -32% | 1% | 0% | -4% | 3%
CS(=O)(=O)N1CCC(NC(=O)c2ccccc2C(=O)c2ccccc2)CC1 | -1 | x | x | x | x | x
O=C(O)c1cc(S(=O)(=O)Nc2ccc(Cl)c3cccnc23)ccc1Cl | 44 | x | x | x | x | x
CC(=O)Nc1cccc(CP(=O)(c2ccccc2)c2ccccc2)c1 | -11 | -5% | -11% | 6% | 32µM* | 6%
O=C(O)CSc1nnc(-c2cc3ccccc3o2)n1-c1ccccc1 | -7 | 37% | -1% | 3% | 22µM* | 4%
COC(=O)c1ccccc1NC(=O)c1ccc2c(c1)C(=O)N(Cc1ccco1)C2=O | -7 | -9% | x | -1% | 28µM* | 3%
CC(C)CC(=O)Nc1ccc(C(=O)Cn2nc(C(=O)O)c3ccccc3c2=O)cc1 | -11 | 2% | -2% | -9% | 28µM* | -2%
[N-]=[N+]=Nc1ccc(C(=O)CSC[C@H](NC(=O)CC[C@H](N)C(=O)O)C(=O)NCC(=O)O)cc1 | x | 3.4µM* | 1% | x | x | x
COc1cc(-c2nc(-c3ccc(NC(=O)c4ccc5c(c4)OCO5)cc3)no2)cc(OC)c1OC | -11 | u | -3% | 1% | 20µM* | 12%
Cc1ccc(C2C=C(c3ccccc3OC(F)F)Nc3ncnn32)cc1 (stereo not given) | -4 | -1% | -8% | 181% | 22µM* | 2%
COc1ccc(C(=O)NCc2ccc(C)cc2)cc1 | 1 | x | x | x | x | x
COc1ccc2[nH]c(=O)c(CNC3CCCCC3)cc2c1 | -3 | 1% | -5% | 87% | 16µM* | 6%
COc1ccc(-c2ccc(OC)c(OC)c2OC)c(OC)c1OC | -6 | 10% | x | 1% | -1% | 1%
COc1ccc(NC(=O)COC(=O)Cn2nnc3ccccc32)cc1 | -3 | 16% | -7% | 0% | -4% | 0%
O=C(NCc1ccccc1)C12CC3CC(CC(Cl)(C3)C1)C2 | -1 | 46% | 0% | -1% | 32µM* | 7%
CCOC(=O)c1c(-c2ccccc2)csc1NC(=O)CCN1C(=O)c2ccccc2C1=O | 1 | -9% | 12% | 3% | 1% | 1%
O=C(Nc1cccc(-c2cn3ccccc3n2)c1)C1CC1 | -6 | -17% | 0% | -1% | 28µM* | 18%
SMILES | LDHA inh | RGS4 inh | Mito fusion act | ASM inhibitor | ClpP mod | mIDH1 inhibitor
CCOC(=O)CCC(NC(=O)c1cncc(O)c1)C(=O)OCC (stereo not given) | -7 | -8% | 14% | 2% | 28µM* | -1%
c1ccc(CN2CCOCC2)nc1 | 1 | 8% | x | 5% | -2% | 0%
CC(C)c1ccc(NC(=O)CSc2nc3c(=O)[nH]cnc3n2CC2CCCO2)cc1 (stereo not given) | 10 | x | x | x | x | x
COc1ccc2[nH]c(=O)c(CN(Cc3nnnn3Cc3ccccc3)CC3CCCO3)cc2c1 (stereo not given) | -2 | 20% | 5% | 29% | 28µM* | 7%
Cc1ccc2nc(-c3ccc(C)o3)c(Nc3ccc(Cl)cc3)n2c1 | 3 | u | x | x | 14µM* | x
Cc1cc(C)n(-c2nc(Nc3ccccc3)nc(-n3nc(C)cc3C)n2)n1 | -9 | 12% | 0% | -2% | -7% | 0%
Cc1sc2ncnc(-n3nnc4ccccc43)c2c1C | -3 | -30% | 3% | 2% | 3% | -6%
O=C(Nc1ccc(F)cc1)C1CCN(c2nc3ccccc3n3cccc23)CC1 | -19 | -19% | x | x | -11% | -4%
CN1CC=C2C(C#N)=C(N)C(C#N)(C#N)[C@H](c3cccc(Cl)c3)C2C1 (stereo not given in full) | 10 | -17% | -1% | i | u | -23%
COCc1c(C(=O)N2CCN(Cc3nc4ccccc4s3)CC2)oc2ccccc12 | -33* | u | 7% | -2% | -3% | 5%
c1ccc(CNc2nc3ccccc3c3nc(-c4ccccc4)nn23)cc1 | -6 | 17% | x | x | 25µM* | -4%
O=C(OCc1ccccc1)N1CCC2CC1c1cc(-c3cc4ccccc4o3)ccc12 (stereo not given) | -33* | x | x | x | 4% | 13%
O=C(C=Cc1cccs1)c1ccccc1 | -22 | -1% | x | -2% | 13µM* | 1%
COc1ccc(CC(=O)Nc2ccc(-c3cn4ccccc4n3)cc2)cc1OC | -5 | 17% | -3% | -5% | u | 3%
COc1ccccc1/C(C)=N/Nc1ccc(Cl)c(C(=O)O)c1 | 7 | x | x | x | x | x
Cc1ccc(NC(=O)CN(C)C(=O)c2oc3ccccc3c2C)cc1 | 4 | x | x | x | x | x
COc1ccc(OC)c(CNC(=O)c2ccc(N3Cc4ccccc4Oc4ncccc43)s2)c1 | 0 | -10% | x | x | u | 0%
Cc1ccc2c(C(=O)O)cc(-c3ccccn3)nc2c1C | 3 | x | x | x | x | x
COc1ccc(C(C(=O)NC2CCCC2)N(C(=O)c2snc(C(N)=O)c2N)c2ccccc2OC)cc1OC (stereo not given) | 2 | 9% | 0% | i | -26% | -7%
OCCc1nc2ccccc2s1 | 0 | x | x | x | x | x
O=C(CCCOc1ccccc1)Nc1ccc(Br)cc1 | -1 | 5% | x | 0% | 1% | 3%
O=C(NCc1ccc(Cl)cc1)c1ccc(OCC2CCCO2)cc1 (stereo not given) | -7 | -1% | -3% | -2% | -1% | -1%
Cc1ccc(-n2nc3c(c2NC(=O)c2ccc(F)c(F)c2)CS(=O)(=O)C3)cc1 | -4 | -16% | -2% | 1% | 28µM* | 2%
O=C(CN1C(=O)NC2(CCOc3ccccc32)C1=O)NCc1ccccc1 (stereo not given) | -3 | 24% | x | 6% | 11µM* | -2%
Cc1ccc(-c2cc3cccc[n+]3cc2-c2ccc(C)cc2)cc1 | -3 | -17% | -2% | 16% | 2.8µM* | 2%
COC(=O)c1cc(COc2ccc3oc(C)c(C(=O)OC(C)C)c3c2)c(C)o1 | 0 | 8% | 7% | -6% | 2.5µM* | -2%
CNc1ccccc1C(=O)OC(C)C(=O)Nc1ccc(Cl)cn1 (stereo not given) | 1 | -2% | 3% | i | 25µM* | 1%

Screening data from PubChem BioAssay.
